Targets with a hit are over-represented here; the source holds about 8,800 in all. About 0.5% of all pairs of compound and target were hits.
Compound: CCCS(=O)(=O)Nc1ccc(F)c(C(=O)c2c[nH]c3ncc(-c4ccc(Cl)cc4)cc23)c1F [vemurafenib]
Test: log2 fold change, soluble protein after heating vs DMSO (PISA); higher = thermal stabilisation; K562 lysate, 10 uM; active = over 0.2 and 3.5 SD of the protein, either way, in both replicates (recomputed)
Method in brief: (§1)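 Pellets of K562 cells were dounce-homogenised in PBS pH 7.4 with 1 mM MgCl2, and the crude extract was held at 1 mg/mL protein for a 30 min treatment with 10 μM compound. Aliquots were heated for 3 min over 48°C-58°C and pooled before NP-40 was added to 0.5% at 4°C. The supernatant from 21,000xg for 90 min was quantified by TMTpro 16plex LC-MS/MS with channel sums equalised. Values are reported from duplicates as log-two fold change in thermal stability relative to solvent controls.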

Sequence of UniProt Q8NF50 (Q8NF50 whole entry, looked up): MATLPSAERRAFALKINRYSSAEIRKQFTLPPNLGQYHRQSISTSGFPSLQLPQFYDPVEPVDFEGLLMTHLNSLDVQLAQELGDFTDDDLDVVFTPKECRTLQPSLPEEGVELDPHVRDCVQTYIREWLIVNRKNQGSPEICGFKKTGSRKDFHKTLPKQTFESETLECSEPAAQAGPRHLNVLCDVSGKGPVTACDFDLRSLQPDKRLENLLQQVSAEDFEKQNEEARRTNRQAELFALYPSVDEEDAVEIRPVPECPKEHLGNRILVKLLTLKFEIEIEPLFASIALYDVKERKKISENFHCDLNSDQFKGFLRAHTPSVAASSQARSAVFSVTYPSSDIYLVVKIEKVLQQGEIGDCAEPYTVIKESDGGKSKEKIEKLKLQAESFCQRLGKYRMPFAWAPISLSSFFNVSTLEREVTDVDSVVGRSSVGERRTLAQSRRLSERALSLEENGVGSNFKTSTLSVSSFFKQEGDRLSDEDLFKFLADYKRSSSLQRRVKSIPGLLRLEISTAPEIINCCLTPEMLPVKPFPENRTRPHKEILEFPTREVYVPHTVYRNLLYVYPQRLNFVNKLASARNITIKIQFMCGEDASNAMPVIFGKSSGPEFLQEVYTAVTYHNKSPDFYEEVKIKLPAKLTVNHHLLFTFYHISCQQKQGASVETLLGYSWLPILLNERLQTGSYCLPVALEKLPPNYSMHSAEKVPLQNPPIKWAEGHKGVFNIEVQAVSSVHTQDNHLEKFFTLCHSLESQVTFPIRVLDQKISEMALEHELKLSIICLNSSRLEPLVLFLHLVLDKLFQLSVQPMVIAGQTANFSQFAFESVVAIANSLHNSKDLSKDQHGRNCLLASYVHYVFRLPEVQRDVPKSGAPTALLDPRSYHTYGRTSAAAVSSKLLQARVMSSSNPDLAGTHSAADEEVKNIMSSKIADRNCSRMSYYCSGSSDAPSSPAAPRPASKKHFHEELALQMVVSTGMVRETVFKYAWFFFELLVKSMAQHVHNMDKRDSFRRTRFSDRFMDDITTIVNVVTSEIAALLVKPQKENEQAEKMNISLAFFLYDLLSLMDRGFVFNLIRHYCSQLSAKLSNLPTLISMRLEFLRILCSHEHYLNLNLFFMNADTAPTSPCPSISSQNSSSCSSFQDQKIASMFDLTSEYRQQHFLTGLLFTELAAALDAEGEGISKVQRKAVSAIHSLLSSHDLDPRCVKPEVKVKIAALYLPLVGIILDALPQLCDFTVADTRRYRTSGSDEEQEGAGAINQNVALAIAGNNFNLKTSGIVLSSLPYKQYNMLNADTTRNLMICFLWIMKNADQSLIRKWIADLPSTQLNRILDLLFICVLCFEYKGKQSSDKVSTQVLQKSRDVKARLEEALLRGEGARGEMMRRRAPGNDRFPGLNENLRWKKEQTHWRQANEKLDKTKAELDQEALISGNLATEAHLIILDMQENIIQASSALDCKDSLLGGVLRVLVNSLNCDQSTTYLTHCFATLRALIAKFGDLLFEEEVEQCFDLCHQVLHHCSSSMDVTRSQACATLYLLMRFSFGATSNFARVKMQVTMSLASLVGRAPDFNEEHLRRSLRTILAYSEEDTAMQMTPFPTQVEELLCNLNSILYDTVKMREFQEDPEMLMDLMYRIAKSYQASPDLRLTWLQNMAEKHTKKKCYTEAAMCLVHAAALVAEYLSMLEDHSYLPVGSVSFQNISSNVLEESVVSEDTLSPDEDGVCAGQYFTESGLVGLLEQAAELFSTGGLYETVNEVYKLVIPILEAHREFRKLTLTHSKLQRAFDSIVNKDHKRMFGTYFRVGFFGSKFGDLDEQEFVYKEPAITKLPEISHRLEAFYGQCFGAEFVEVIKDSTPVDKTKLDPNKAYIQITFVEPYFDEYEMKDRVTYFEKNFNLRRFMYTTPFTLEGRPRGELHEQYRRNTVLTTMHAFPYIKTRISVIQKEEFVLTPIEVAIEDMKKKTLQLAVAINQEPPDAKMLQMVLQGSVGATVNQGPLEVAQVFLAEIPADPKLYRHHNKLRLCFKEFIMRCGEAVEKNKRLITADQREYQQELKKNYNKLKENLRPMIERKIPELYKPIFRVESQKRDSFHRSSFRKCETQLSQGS
Sequence of UniProt P61024 (P61024 whole entry, looked up): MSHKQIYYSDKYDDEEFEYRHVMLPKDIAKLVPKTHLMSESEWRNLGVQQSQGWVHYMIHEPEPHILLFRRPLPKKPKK
Sequence of UniProt Q8TDD1 (Q8TDD1 whole entry, looked up): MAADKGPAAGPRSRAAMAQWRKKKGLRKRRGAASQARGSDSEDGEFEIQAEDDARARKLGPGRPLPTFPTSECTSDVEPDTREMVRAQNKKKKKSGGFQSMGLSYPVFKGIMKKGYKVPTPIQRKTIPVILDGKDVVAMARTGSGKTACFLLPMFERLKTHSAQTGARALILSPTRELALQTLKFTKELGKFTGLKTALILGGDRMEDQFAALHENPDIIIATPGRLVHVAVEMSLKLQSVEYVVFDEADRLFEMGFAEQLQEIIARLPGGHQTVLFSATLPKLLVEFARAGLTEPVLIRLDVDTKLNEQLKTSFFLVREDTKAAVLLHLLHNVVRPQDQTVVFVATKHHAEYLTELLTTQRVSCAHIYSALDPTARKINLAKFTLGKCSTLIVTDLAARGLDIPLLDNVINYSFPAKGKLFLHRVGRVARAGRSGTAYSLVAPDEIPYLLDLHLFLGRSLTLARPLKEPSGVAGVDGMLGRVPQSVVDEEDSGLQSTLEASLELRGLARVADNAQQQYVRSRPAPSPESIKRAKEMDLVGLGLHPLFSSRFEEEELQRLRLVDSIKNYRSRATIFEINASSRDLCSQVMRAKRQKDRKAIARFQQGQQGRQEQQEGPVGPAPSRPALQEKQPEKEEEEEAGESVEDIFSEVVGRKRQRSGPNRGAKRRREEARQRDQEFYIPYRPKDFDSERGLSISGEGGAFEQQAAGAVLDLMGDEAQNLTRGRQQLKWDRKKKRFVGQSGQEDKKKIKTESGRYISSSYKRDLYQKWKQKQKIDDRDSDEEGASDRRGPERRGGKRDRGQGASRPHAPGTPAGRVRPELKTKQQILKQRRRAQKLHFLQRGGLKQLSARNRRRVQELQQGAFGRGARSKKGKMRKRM
Sequence of UniProt P68400 (P68400 whole entry, looked up): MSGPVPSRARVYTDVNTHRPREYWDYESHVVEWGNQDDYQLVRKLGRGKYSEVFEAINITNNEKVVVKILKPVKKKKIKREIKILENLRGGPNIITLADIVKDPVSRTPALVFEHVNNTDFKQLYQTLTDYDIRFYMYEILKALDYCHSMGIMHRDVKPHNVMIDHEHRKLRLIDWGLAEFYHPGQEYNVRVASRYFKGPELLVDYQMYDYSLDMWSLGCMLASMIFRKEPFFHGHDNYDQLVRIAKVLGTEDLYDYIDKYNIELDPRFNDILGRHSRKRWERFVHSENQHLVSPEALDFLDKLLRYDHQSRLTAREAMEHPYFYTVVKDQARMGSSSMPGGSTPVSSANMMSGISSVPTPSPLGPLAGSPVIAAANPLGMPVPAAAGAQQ
Sequence of UniProt O75208 (O75208 whole entry, looked up): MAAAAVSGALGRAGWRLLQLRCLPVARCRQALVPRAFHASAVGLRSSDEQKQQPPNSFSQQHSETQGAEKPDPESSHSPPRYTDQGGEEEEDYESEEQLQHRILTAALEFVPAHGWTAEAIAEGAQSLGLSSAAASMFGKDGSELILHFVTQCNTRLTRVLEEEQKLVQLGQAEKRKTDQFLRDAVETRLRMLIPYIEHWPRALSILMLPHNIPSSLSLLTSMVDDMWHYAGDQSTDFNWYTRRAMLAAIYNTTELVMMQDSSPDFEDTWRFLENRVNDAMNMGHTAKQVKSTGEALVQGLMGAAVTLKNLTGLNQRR
Sequence of UniProt Q5EBM0 (Q5EBM0 whole entry, looked up): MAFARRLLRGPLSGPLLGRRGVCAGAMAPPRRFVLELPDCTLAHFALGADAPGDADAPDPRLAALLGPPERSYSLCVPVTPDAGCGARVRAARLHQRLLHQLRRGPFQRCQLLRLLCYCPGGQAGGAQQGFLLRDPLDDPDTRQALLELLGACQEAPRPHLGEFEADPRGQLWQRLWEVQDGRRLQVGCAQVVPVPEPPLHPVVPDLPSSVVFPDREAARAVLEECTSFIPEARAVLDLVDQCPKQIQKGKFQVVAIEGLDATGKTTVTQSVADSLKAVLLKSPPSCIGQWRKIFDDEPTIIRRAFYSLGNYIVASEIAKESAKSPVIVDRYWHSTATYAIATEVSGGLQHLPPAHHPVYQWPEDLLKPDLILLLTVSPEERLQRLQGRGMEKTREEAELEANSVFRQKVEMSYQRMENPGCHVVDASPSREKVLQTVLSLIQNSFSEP
Sequence of UniProt Q8TB03 (Q8TB03 whole entry, looked up): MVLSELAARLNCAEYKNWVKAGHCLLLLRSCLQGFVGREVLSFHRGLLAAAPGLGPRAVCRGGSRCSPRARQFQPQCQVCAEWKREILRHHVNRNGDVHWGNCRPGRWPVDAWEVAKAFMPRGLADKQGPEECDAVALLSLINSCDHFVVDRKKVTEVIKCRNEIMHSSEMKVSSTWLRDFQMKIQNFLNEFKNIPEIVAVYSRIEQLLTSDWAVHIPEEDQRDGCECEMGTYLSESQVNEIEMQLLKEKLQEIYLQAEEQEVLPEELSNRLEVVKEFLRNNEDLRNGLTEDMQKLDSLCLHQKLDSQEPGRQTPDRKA
Sequence of UniProt Q99766 (Q99766 whole entry, looked up): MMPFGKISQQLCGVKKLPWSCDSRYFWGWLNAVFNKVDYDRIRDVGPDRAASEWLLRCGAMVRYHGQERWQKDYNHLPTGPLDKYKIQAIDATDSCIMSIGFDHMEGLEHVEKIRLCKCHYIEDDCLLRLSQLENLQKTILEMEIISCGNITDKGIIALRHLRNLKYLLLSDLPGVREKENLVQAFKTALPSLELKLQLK
Sequence of UniProt P04080 (P04080 whole entry, looked up): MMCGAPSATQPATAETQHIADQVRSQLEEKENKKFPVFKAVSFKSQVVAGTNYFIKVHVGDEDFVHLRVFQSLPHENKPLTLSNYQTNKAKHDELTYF

log2 fold change, inactive:
CIP2A (UniProt Q8TCG1) 0.036, DOCK8 (UniProt Q8NF50) 0.005, COQ9 (UniProt O75208) -0.023, CKS1B (UniProt P61024) -0.047, CXXC1 isoform 2 (UniProt Q9P0U4) -0.029, CXorf38 (UniProt Q8TB03) 0.017, DDX54 isoform 2 (UniProt Q8TDD1) -0.041, CSNK2A1 (UniProt P68400) -0.124, DMAC2L (UniProt Q99766) 0.002, DCP2 (UniProt Q8IU60) -0.05, CYP51A1 (UniProt Q16850) -0.014, CMPK2 (UniProt Q5EBM0) 0.026

Compound: CCCS(=O)(=O)Nc1ccc(F)c(C(=O)c2c[nH]c3ncc(Cl)cc23)c1F
Test: as above
Method in brief: as §1

log2 fold change, inactive:
CKM (UniProt P06732) -0.018, CMIP (UniProt Q8IY22) 0.023, COG6 (UniProt Q9Y2V7) 0.013, DGCR8 (UniProt Q8WYQ5) 0.031, COPZ1 isoform 4 (UniProt P61923) -0.004, DENND6A (UniProt Q8IWF6) 0.033, CKAP5 (UniProt Q14008) -0.013, CNOT2 (UniProt Q9NZN8) -0.026, COL6A5 (UniProt A8TX70) 0.041, DCP1A (UniProt Q9NPI6) 0.017, COG2 (UniProt Q14746) 0.012, DEF6 (UniProt Q9H4E7) -0.005, CSDE1 isoform 4 (UniProt O75534) 0.004, CNOT6L (UniProt Q96LI5) -0.007, DHRS11 (UniProt Q6UWP2) 0.007, DNAJC1 (UniProt Q96KC8) 0.006, DOCK7 (UniProt Q96N67) 0.021, CTNND1 isoform 3 (UniProt O60716) 0.037, CHUK (UniProt O15111) 0.001, COG5 isoform 2 (UniProt Q9UP83) 0.06, CSTB (UniProt P04080) 0.001, CHORDC1 (UniProt Q9UHD1) -0.003, CSTF2 (UniProt P33240) -0.015, CIP2A (UniProt Q8TCG1) 0.019, DOCK8 (UniProt Q8NF50) 0.013, COQ9 (UniProt O75208) 0.126, CKS1B (UniProt P61024) -0.029, CXXC1 isoform 2 (UniProt Q9P0U4) -0.117, CXorf38 (UniProt Q8TB03) -0.015, DDX54 isoform 2 (UniProt Q8TDD1) 0.017, CSNK2A1 (UniProt P68400) 0.017, DMAC2L (UniProt Q99766) 0.026, DCP2 (UniProt Q8IU60) -0.038, CYP51A1 (UniProt Q16850) -0.007, CMPK2 (UniProt Q5EBM0) 0.048
